Measurements taken from PubChem BioAssay (EPA / NIEHS).
Calls of active or inactive are those of the source. How the source made its calls: active means hit-call score of the fitted dose curve at least 0.9, where 1 is the maximum; inactive means score below 0.9.

experiment: ATG_M_06_CIS: Attagene CIS-FACTORIAL HepG2 Assay for M06 Transcription Factor (Internal Marker) (AID 2282950); settings: HepG2 Attagene CIS-FACTORIAL M06 internal marker reporter; actives raise or lower the signal
Procedure: ATG_CIS is a cell-based, multiplexed-readout assay that uses HepG2, a human liver cell line, with measurements taken at 24 hours after chemical dosing in a 24-well plate.ATG_M_06_CIS is one of 52 assay component(s) measured or calculated from the ATG_CIS assay. It is designed to make measurements of mRNA induction, a form of inducible reporter, as detected with fluorescence intensity signals by Reverse transcription polymerase chain reaction (RT-PCR) and Capillary electrophoresis technology.Data from the assay component ATG_M_06_CIS was analyzed into 1 assay endpoint. This assay endpoint, ATG_M_06_CIS, was analyzed with bidirectional fitting relative to DMSO as the negative control and baseline of activity. Using a type of inducible reporter, measures of mRNA for gain or loss-of-signal activity can be used to understand the background control at the transcription factor-level as they relate to the gene . Furthermore, this assay endpoint can be referred to as a secondary readout, because this assay has produced multiple assay endpoints where this one serves a background control function. To generalize the intended target to other relatable targets, this assay endpoint is annotated to the background measurement intended target family, where the subfamily is internal marker.
Human liver HepG2 cells are transiently transfected with multiple reporter transcription units (MRTUs) in 6-well plates using FuGene 6 reagent (Roche; 3 ml FuGene/1 mg DNA). The MRTU constructs are regulated by a cis-regulating element (promoter). […] A major difference between the CIS and TRANS system is that in CIS activities of endogenous TFs are measured, whereas the TRANS assay evaluates changes in activities of exogenous, chimeric NR-Gal4 proteins. […] At the end of 24 hour incubation, total RNA was isolated using TriZol reagent (Invitrogen). The isolated RNA is then reverse-transcribed using oligo(dT) primer and Mo-MLV reverse transcriptase (Invitrogen) with DNAse I (Ambion) treatment for 30 min. The one-tenth of the produced cDNA was amplified by PCR using Taq DNA polymerase (Invitrogen) and two reporter sequence-specific primers. The PCR products were fluorescently labeled by primer extension with 6-arboxyfluorescein (6-FAM) 5'-labeled reporter sequence-specific primer (2 min at 95 C, 20 s at 68 C and 10 min at 72 C) and these products were digested with 5U of HpaI (New England Biolabs) for 2h at 37 C. The fragments were purified using Qiaquick PCR columns (Qiagen), analyzed on an ABI 3130xL genetic analyzer (Applied Biosystems) with peak positions identified by using a set of X-rhodamine (ROX)-labeled MapMarker1000 molecular weight standards (BioVentures). The raw capillary electrophoresis data was processed using Attagraph software (Attagene).

outcome, inactive:
Nc1ccc(Oc2ccc(N)c(N)c2)cc1
O=C(c1ccc(O)cc1)c1ccc(O)cc1O
CC(C)=CCCC(C)C=O (stereo not given)
Cc1ccc(C(C)c2ccc(C)c(C)c2)cc1C
CC(C)c1ccc(C#N)cc1
CCC(=O)Oc1ccc(/C(CC)=C(\CC)c2ccc(OC(=O)CC)cc2)cc1
O=C(O)c1cc(Cl)cc([N+](=O)[O-])c1Cl
CC(=O)[C@H]1[C@H](C#N)C[C@H]2[C@@H]3CC=C4C[C@@H](O)CC[C@]4(C)[C@H]3CC[C@@]21C
C=C1[C@H]2CC[C@@H]3[C@H]2C(C)(C)CCC[C@]13C
NC(CO)(CO)CO
C1CN(SSN2CCOCC2)CCO1
CC(C)c1ccc(C=O)cc1
C=CC=CC=CCCCCC
CCCCCCCCCCCCCCCC[n+]1ccccc1
O=c1cc(-c2ccccc2)oc2ccccc12
N[C@H]1C(O)O[C@H](CO)[C@H](O)[C@@H]1O (stereo not given in full)
CCOc1nc(F)cc2nc(S(=O)(=O)Nc3c(Cl)cccc3C(=O)OC)nn12
Cc1ccc(C(C)(C)C)cc1
O=C(/C=C/C=C/c1ccc2c(c1)OCO2)N1CCCCC1
O=C(C=Cc1ccccc1)OCc1ccccc1
CCCCOCCOC(=O)COc1nc(Cl)c(Cl)cc1Cl
CC(=O)OC(C)C
COc1cc(NC(=O)CC(C)=O)c(OC)cc1Cl
Cc1cccc(N)n1
O=C1CC2CC1C1CCCC21 (stereo not given)
CC1(C)S[C@@H]2[C@H](NC(=O)COc3ccccc3)C(=O)N2[C@H]1C(=O)O
COC(=O)/C=C\C(=O)O
Cc1cc(C)c(C)c(C)c1
O=Nc1ccc(O)cc1
COCc1c(C(C)C)nc(C(C)C)c(/C=C/[C@@H](O)C[C@@H](O)CC(=O)O)c1-c1ccc(F)cc1
CCc1nccnc1C
CCCCC/C=C\C/C=C\CCCCCCCC(=O)OC
Nc1ccc(N)c(Cl)c1
CNC(=S)N(C)C
CCOC(=O)c1ccccc1C(=C1C=C(Br)C(=O)C(Br)=C1)c1cc(Br)c(O)c(Br)c1
CN1C(=O)N(C)C(O)C1O (stereo not given)
CCCCC(CC)CCC(CC(C)C)OS(=O)(=O)O (stereo not given)
CO[Si](OC)(OC)c1ccccc1
N=c1ccn2c(n1)O[C@H]1[C@H](O)[C@@H](CO)O[C@H]12
CCCCCCC1(C)CCC(=O)O1 (stereo not given)
